Test results: the supplement of paper PMC5919970
Counter-ions that a name gives are not always drawn. The full ranking holds about 2,000 compounds; the median of “fractional viability relative to vehicle” is about 0.91, and the lowest 2% start at about 0.045. The entries come from a sample that favours the lowest values as a whole.

System: TYKNU
Test: fractional viability relative to vehicle; TYKNU is a high-grade serous ovarian cancer line; higher = less growth inhibition
Conditions: 72 h
In short: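 TYKNU control cells or lentiCRISPRv2 knockout derivatives were plated at 500 cells per well in duplicate into drug-stamped 384-well plates holding a ~2100-compound library at 2 or 10 μM. Culture was in RPMI 1640 with 10% FBS at 37 °C in 5% CO2, with 72 h of drug treatment. Viability was measured by Cell Titer Glo luminescence, and the averaged duplicate treatment wells were normalised to duplicate control wells at the same plate position.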

[1] = 2uM, genotype: DNM1L knockout (sgDNM1L #1)
[2] = 2uM, genotype: sgCTRLA1 (non-targeting control)
[3] = 10uM, genotype: DNM1L knockout (sgDNM1L #1)
[4] = 10uM, genotype: sgCTRLA1 (non-targeting control)

Row | Compound | fractional viability [1] | fractional viability [2] | fractional viability [3] | fractional viability [4]
1 | C[C@@H]1CC[C@@]2(OC1)O[C@H]1C[C@H]3[C@@H]4CC=C5C[C@@H](O[C@@H]6O[C@H](CO)[C@@H](O[C@@H]7O[C@@H](C)[C@H](O)[C@@H](O)[C@H]7O)[C@H](O)[C@H]6O[C@@H]6O[C@@H](C)[C@H](O)[C@@H](O)[C@H]6O)CC[C@]5(C)[C@H]4CC[C@]3(C)[C@H]1[C@@H]2C [Dioscin] | 0.0559 | 0.0816 | 0.0468 | 0.0196
2 | Cc1cc2c(C(C)C)c(O)c(O)c(C=O)c2c(O)c1-c1c(C)cc2c(C(C)C)c(O)c(O)c(C=O)c2c1O [Gossypol] | 0.9 | 1.04 | 0.253 | 0.247
3 | CCN(Cc1ccc(Cl)nc1)/C(=C/[N+](=O)[O-])NC [Nitenpyram] | 0.733 | 1.08 | 0.638 | 0.862
4 | Cc1ccc(-n2nccn2)c(C(=O)N2CCN(c3nc4cc(Cl)ccc4o3)CC[C@H]2C)c1 [Suvorexant (MK-4305)] | 0.969 | 1.14 | 0.861 | 1.04
5 | CC(C)=CCC[C@]1(C)C=Cc2c(O)c3c(c(CC=C(C)C)c2O1)O[C@]12C(=C[C@@H]4C[C@H]1C(C)(C)O[C@@]2(C/C=C(/C)C(=O)O)C4=O)C3=O [Gambogic Acid] | 0.068 | 0.0361 | 0.0214 | 0.00876
6 | CN(C)Cc1c[nH]c2ccccc12 [Gramine] | 0.908 | 1.14 | 0.859 | 0.971
7 | [O-][n+]1ccccc1[S-].[O-][n+]1ccccc1[S-].[Zn+2] [Zinc Pyrithione] | 0.0424 | 0.0207 | 0.0251 | 0.0128
8 | Cc1sc2c(c1C)C(c1ccc(Cl)cc1)=N[C@@H](CC(N)=O)c1nnc(C)n1-2 | 0.35 | 0.412 | 0.319 | 0.408
9 | c1ccc([C@@H]2C[C@H]2NC2CCNCC2)cc1 | 0.728 | 0.964 | 0.712 | 0.824
10 | CC(=O)Nc1ccc(Cc2ccc(NC(C)=O)cc2)cc1 | 0.759 | 0.99 | 0.747 | 0.791
11 | O=C(O[C@H]1C[C@H]2CC[C@@H](C1)[N+]21CCCC1)C(O)(c1ccccc1)c1ccccc1 [Trospium chloride] | 0.962 | 1.06 | 0.908 | 1.09
12 | Cc1cccc(Cc2c[nH]cn2)c1C [Detomidine HCl] | 1.07 | 1.01 | 0.798 | 1.1
13 | CN[C@@H]1C[C@H]2O[C@@](C)([C@@H]1OC)n1c3ccccc3c3c4c(c5c6ccccc6n2c5c31)C(=O)NC4 [Staurosporine] | 0.092 | 0.066 | 0.0336 | 0.0269
14 | Cn1c(COP(=O)(NCCBr)NCCBr)cnc1[N+](=O)[O-] | 1.47 | 1.27 | 0.89 | 1.27
15 | CCN(CC)C(=O)c1ccc(C2=CC3(CCNCC3)Oc3cccc(O)c32)cc1 | 1.05 | 1.03 | 0.914 | 0.931
16 | C[C@@H]1O[C@@H](O[C@H]2C[C@@H](O)[C@]3(CO)[C@H]4[C@H](O)C[C@]5(C)[C@@H](C6=CC(=O)OC6)CC[C@]5(O)[C@@H]4CC[C@]3(O)C2)[C@H](O)[C@H](O)[C@H]1O [Ouabain] | 0.05 | 0.0369 | 0.0346 | 0.0311
17 | N#C[C@H](O[C@@H]1O[C@H](C(=O)O)[C@@H](O)[C@H](O)[C@H]1O)c1ccccc1 [Laetrile] | 0.984 | 1.23 | 0.709 | 1.16
18 | COc1cc(-n2c(=S)[nH]c3ccccc3c2=O)c(Cl)cc1Cl [Mdivi-1] | 0.879 | 0.994 | 0.654 | 0.851
19 | Cc1cccc(C)c1NC(=O)CN1CCCC1=O [Nefiracetam] | 0.909 | 1.08 | 1.02 | 1.16
20 | CC(C)N(CCNC(=O)CN1CCCC1=O)C(C)C [Pramiracetam] | 0.94 | 1.16 | 0.882 | 1.02
21 | C[C@@H]1[C@H](O)[C@@H](C)/C=C/C=C/CC/C=C/C=C/C=C/C=C/[C@H](O[C@H]2O[C@@H](C)[C@H](O)[C@@H](N)[C@H]2O)C[C@@H]2O[C@](O)(C[C@@H](O)[C@H](O)CC[C@@H](O)C[C@@H](O)C[C@@H](O)CC(=O)O[C@H]1C)C[C@H](O)[C@H]2C(=O)O [Nystatin (Fungicidin)] | 0.929 | 1.11 | 0.854 | 1.03
22 | O=C(O)c1nn(Cc2ccc(Cl)cc2Cl)c2ccccc12 [Lonidamine] | 0.961 | 1.06 | 0.87 | 1.16
23 | Cc1sc2c(c1C)C(c1ccc(Cl)cc1)=N[C@@H](CC(=O)OC(C)(C)C)c1nnc(C)n1-2 | 0.37 | 0.516 | 0.278 | 0.394
24 | O=C(O)CNC(=O)c1c(O)c2ccccc2n(Cc2ccccc2)c1=O | 1.04 | 1.17 | 0.762 | 1
25 | O=c1[nH]c2ccc(Cl)cc2c(N[C@@H]2CN3CCC2CC3)c1-c1nc2ccccc2[nH]1 | 0.154 | 0.195 | 0.0777 | 0.0446
26 | O=S(=O)(CC1CS1)c1ccc(Oc2ccccc2)cc1 (centres undefined) | 0.744 | 0.851 | 0.163 | 0.172

Row | Compound | fractional viability [1] | fractional viability [2] | fractional viability [3] | fractional viability [4]
27 | C[C@](O)(COc1ccc(C#N)cc1)C(=O)Nc1ccc(C#N)c(C(F)(F)F)c1 | 1 | 1.13 | 0.879 | 1.03
28 | CCN1CCN(C(=O)Cc2ccc(Nc3ncc(F)c(Nc4ccc(C(=O)Nc5ccccc5Cl)cc4)n3)cc2)CC1 [Aurora A Inhibitor I] | 0.904 | 0.926 | 0.0479 | 0.0775
29 | NC(=O)CN1CC(O)CC1=O (centres undefined) [Oxiracetam] | 0.755 | 1.16 | 0.688 | 0.976
30 | C#C[C@]1(O)C=C[C@H]2[C@@H]3CCC4=CC(=O)CC[C@@H]4[C@H]3CC[C@@]21CC [Gestodene] | 1.13 | 1.04 | 0.861 | 0.945
31 | CC1=C(O)C(=O)C=C2C1=CC=C1[C@@]2(C)CC[C@@]2(C)[C@@H]3C[C@](C)(C(=O)O)CC[C@]3(C)CC[C@]12C [Celastrol] | 0.0457 | 0.0557 | 0.0154 | 0.0139
32 | CC(C)(C)c1cc(C=C(C#N)C#N)cc(Br)c1O | 1.21 | 1.08 | 1.09 | 0.939
33 | CCOc1ccccc1-n1c(C(C)N2CCN(C(=O)COc3ccc(Cl)cc3)CC2)nc2ccccc2c1=O (centres undefined) [Erastin] | 0.123 | 0.0716 | 0.0411 | 0.0416
34 | O=[N+]([O-])/C=C/c1ccc2c(c1)OCO2 | 0.362 | 0.336 | 0.0604 | 0.0474
35 | Cc1cccc(C(C)c2c[nH]cn2)c1C (centres undefined) [Medetomidine HCl] | 1.09 | 1.09 | 0.755 | 1.03
36 | O=[N+]([O-])c1ncc[nH]1 [Azomycin] | 0.753 | 1.09 | 0.757 | 0.975
37 | CC[C@H](C)[C@@H]([C@@H](CC(=O)N1CCC[C@H]1[C@H](OC)[C@@H](C)C(=O)N[C@H](C)[C@@H](O)c1ccccc1)OC)N(C)C(=O)[C@@H](NC(=O)[C@@H](NC)C(C)C)C(C)C [Monomethyl auristatin E (MMAE)] | 0.0977 | 0.0889 | 0.0769 | 0.0612
38 | Cc1cccc([C@H](C)c2c[nH]cn2)c1C [Dexmedetomidine] | 1.06 | 1.23 | 0.8 | 1.05
39 | CCCCCCCCCCCCCCCC[n+]1ccccc1 [Cetylpyridinium Chloride] | 0.216 | 0.196 | 0.0152 | 0.0105
40 | Cc1ccccc1-n1c(Cn2ncc3c(N)ncnc32)nc2cccc(C)c2c1=O | 0.87 | 1.14 | 0.731 | 1.15
41 | CCc1c(C(=O)C(N)=O)c2c(OCC(=O)O)cccc2n1Cc1ccccc1 | 1.09 | 1.02 | 0.94 | 0.973
42 | Cn1cc(C2=C(c3cn(C4CCN(Cc5ccccn5)CC4)c4ccccc34)C(=O)NC2=O)c2ccccc21 | 0.952 | 0.961 | 0.948 | 0.916
43 | Cc1cc(C(C#N)c2ccc(Cl)cc2)c(Cl)cc1NC(=O)c1cc(I)cc(I)c1O (centres undefined) [Closantel Sodium] | 0.98 | 1.19 | 0.879 | 0.97
44 | Cc1cc(C(C#N)c2ccc(Cl)cc2)c(Cl)cc1NC(=O)c1cc(I)cc(I)c1O (centres undefined) [Closantel] | 1.13 | 1.17 | 0.948 | 1.1
45 | COc1ccc(C[C@H]2NC[C@H](O)[C@H]2OC(C)=O)cc1 [Anisomycin] | 0.109 | 0.0785 | 0.118 | 0.0319
46 | COc1cc(C)[nH]c(=O)c1CNC(=O)c1c(C)n([C@H](C)C2CCOCC2)c2ccccc12 | 0.85 | 0.972 | 0.755 | 0.698
47 | CCc1cc2c(s1)-n1c(C)nnc1CN=C2c1ccccc1Cl [Etizolam] | 0.778 | 1 | 0.707 | 0.96
48 | CC(C)(C)[C@]1(O)CC2OC(=O)CC23C(=O)OC2OC(=O)[C@H](O)C231 (some centres undefined) [Bilobalide] | 0.854 | 1.09 | 0.975 | 1.11
49 | O=C1CCC[C@@H]2[C@H]3CCCN4CCC[C@@H](CN12)[C@@H]34 [(+)-Matrine] | 0.865 | 1.03 | 0.795 | 1
50 | COc1cc([C@@H]2c3cc4c(cc3[C@H](O)[C@H]3COC(=O)[C@@H]23)OCO4)cc(OC)c1OC [Picropodophyllin (PPP)] | 0.139 | 0.142 | 0.121 | 0.0713
51 | O=C(NCC1CCOCC1)c1cnc(Nc2ccc(Cl)cc2Cl)nc1C(F)(F)F | 1.03 | 1.32 | 0.768 | 1.19
